{
  "source": "PubChem BioAssay AID463173",
  "about": "(ICCB-Longwood Screening Facility, Harvard Medical School, 2010)",
  "note": "The campaign covered roughly 52,000 compounds. About 4,300 (8.3%) were called active. Only a selection was taken, and actives are over-represented in it overall. A number with no mark means an inactive call. No stated cut-off is given here; in the data, active means survival mostly below about 52% (no sharp cut-off); inactive means mostly above about 56%.",
  "data": [
    {"system": "DeltatarO mutant", "assay": "S. aureus survival, RN4220 and DeltatarO strains – OD600, teichoic acid synthesis inhibitors, primary screen (AID 463173)", "conditions": "S. aureus RN4220 wild type/DeltatarO growth, OD600, 18 h, hits give low values, screened at 18.75 µg/mL (by protocol)", "values": [
      {"molecule": "CCc1ccccc1NC(=O)CCn1cccn1", "survival": "135%"},
      {"molecule": "COc1ccc(C(=O)N2CC(=O)Nc3ccc(C)cc3C2c2ccccc2)cc1OC", "note": "(stereo not given)", "survival": "61%"},
      {"molecule": "Cc1ccc(NC(=O)CSc2nc(=O)n(CCN3CCOCC3)c3c2CCC3)c(C)c1", "survival": "73%"},
      {"molecule": "Cc1ccc(NC(=O)Cn2c(=O)n(CCCCC(=O)NCCc3ccccc3)c(=O)c3ccccc32)c(C)c1", "survival": "84%"},
      {"molecule": "Cc1ccc(Cl)cc1N1CCN(C(=O)c2cn(C)c3ccc(S(=O)(=O)N4CCCC4)cc3c2=O)CC1", "survival": "124%"},
      {"molecule": "Cc1ccc(CN(C(=O)c2ccc(OCC(C)C)cc2)c2ccccn2)o1", "survival": "104%"},
      {"molecule": "COc1cccc(CNS(=O)(=O)c2cc(Br)cc3c2N(C(C)=O)C(C)C3)c1", "note": "(stereo not given)", "survival": "128%"},
      {"molecule": "COc1ccccc1Nc1c2c(nc3ccc(NC(=O)c4ccc(OC)c(OC)c4)cc13)CCCC2", "survival": "59%"},
      {"molecule": "COC(=O)c1ccc(NC(=O)CN(C)S(=O)(=O)c2ccc3c(c2)CCCC(=O)N3)cc1", "survival": "79%"},
      {"molecule": "CCC(=O)C1=C(c2cccc([N+](=O)[O-])c2)N(C(=O)CC)n2c(nnc2-c2ccccc2)S1", "survival": "8% (active)"},
      {"molecule": "O=C(CSc1nc(-c2ccc(F)cc2)cc(C(F)(F)F)n1)NCCc1ccccc1", "survival": "73%"},
      {"molecule": "CCC1CN(S(=O)(=O)c2cc(-c3cc(C)no3)ccc2C)c2cc(C)ccc2O1", "note": "(stereo not given)", "survival": "52% (active)"},
      {"molecule": "COCCNc1ccc(-c2nc(-c3ccco3)no2)cc1[N+](=O)[O-]", "survival": "54%"},
      {"molecule": "COc1ccc(-c2nc(CSCC(=O)N3CCN(c4ccccc4F)CC3)c(C)o2)cc1", "survival": "35% (active)"},
      {"molecule": "Cc1c(Cl)cccc1NC(=O)CCOc1ccccc1", "survival": "142%"},
      {"molecule": "CCc1ccc(-n2nc(C)c3c(C(=O)Nc4cc(C)ccc4C)cc(C)nc32)cc1", "survival": "60%"},
      {"molecule": "CCOc1ccc(N(CC(=O)Nc2cc(C)ccc2C)S(=O)(=O)c2c(C)[nH]c(=O)[nH]c2=O)cc1", "survival": "69%"},
      {"molecule": "Cc1nc2c(-c3ccccc3)c(C)nn2c(C)c1CCC(=O)NCc1ccc(F)cc1", "survival": "94%"},
      {"molecule": "CCC(C(=O)Nc1ccc(C(=O)OC)cc1)n1c(=O)c(-c2ccccc2NC(C)=O)nc2ccccc21", "note": "(stereo not given)", "survival": "94%"},
      {"molecule": "CCN(CC)S(=O)(=O)c1nnc(NC(=O)COc2ccc(C)cc2)s1", "survival": "88%"},
      {"molecule": "O=C(Cn1cc(C(=O)c2cccs2)c2ccccc21)Nc1ccc(Br)cc1", "survival": "127%"},
      {"molecule": "Cc1ccccc1OCC(=O)Nc1nnc(SCc2cc(=O)n3cc(Cl)ccc3n2)s1", "survival": "84%"},
      {"molecule": "Cc1ccccc1-n1c(SCC(=O)N(C(C)C)C(C)C)nnc1-c1cccnc1", "survival": "99%"},
      {"molecule": "Cc1ccc(OCC(=O)Nc2nnc(SCc3cc(=O)n4cc(C)ccc4n3)s2)cc1", "survival": "6% (active)"},
      {"molecule": "COc1cc(NC(=O)c2cc(-c3ccc(Cl)c(Cl)c3)on2)cc(OC)c1OC", "survival": "111%"},
      {"molecule": "CCCCN(CC)C(=O)CSc1c2c(nc3ccc(Cl)cc13)CCCC2", "survival": "-2% (active)"},
      {"molecule": "Cc1ccc(-n2ncc(C(=O)N3CCN(c4cccc(C)c4C)CC3)c2C2CCNCC2)c(C)c1", "survival": "83%"},
      {"molecule": "COc1ccc(CNC(=O)C(=O)Nc2c3c(nn2-c2ccccc2)CSC3)cc1", "survival": "86%"},
      {"molecule": "COc1ccc(N(C)C(=O)c2oc(=O)c3ccccc3c2-c2ccc(C)cc2)c(OC)c1", "survival": "97%"},
      {"molecule": "Cc1cc(Cl)ccc1OCC(=O)N(Cc1ccc(N(C)C)cc1)C1CCS(=O)(=O)C1", "note": "(stereo not given)", "survival": "39% (active)"},
      {"molecule": "Cc1ccc(Cn2c(SCc3ccc(C(=O)NC4CCCCC4)cc3)nc3ccncc32)cc1", "survival": "71%"},
      {"molecule": "COc1cc(SC)ccc1C(=O)N1CCn2c3c(c4cc(C)ccc42)CCCC31", "note": "(stereo not given)", "survival": "70%"},
      {"molecule": "CC1=C(c2cccc(Cl)c2)S(=O)(=O)NC1=NCc1ccccc1C", "survival": "99%"},
      {"molecule": "Cc1ccc(OCc2nc(-c3ccc(C(=O)NCCc4ccc(Cl)cc4)cc3)oc2C)cc1", "survival": "84%"},
      {"molecule": "CC1CCN(c2nc3ccc(C(=O)NC(C)C)cc3s2)CC1", "survival": "74%"},
      {"molecule": "Cc1ccccc1Cn1nnc2c(=O)[nH]c(C3CCN(C(=O)c4ccc(F)cc4)CC3)nc21", "survival": "52% (active)"},
      {"molecule": "COc1ccc(/C=C(\\NC(=O)c2ccccc2)C(N)=O)cc1", "survival": "79%"},
      {"molecule": "CC(C)(C)OC(=O)N1CCC(c2c(C(=O)NCCN3CCC(Cc4ccccc4)CC3)cnn2-c2ccccc2)CC1", "survival": "80%"},
      {"molecule": "CCOc1ccc(CNC(=O)c2ccc3c(c2)nc2n3CCOC2)cc1OC", "survival": "6% (active)"},
      {"molecule": "CC(C)CCOc1ccc(Cn2c(=O)sc3ccccc32)cc1", "survival": "0% (active)"},
      {"molecule": "COc1ccc(C(=O)N2CC(C)CC(C)C2)cc1", "note": "(stereo not given)", "survival": "98%"},
      {"molecule": "CCOC(=O)c1cc2c(=O)n3ccccc3nc2n(CC2CCCO2)c1=NC(=O)c1ccccc1C", "note": "(stereo not given)", "survival": "43% (active)"},
      {"molecule": "COc1cc2ncc(C(=O)c3ccc(C)cc3)c(N3CCCCC3)c2cc1OC", "survival": "2% (active)"},
      {"molecule": "COc1cc2c(=O)n(Cc3ccccc3Cl)c(=O)n(CC(=O)Nc3ccc(C)c(C)c3)c2cc1OC", "survival": "83%"},
      {"molecule": "COC(=O)c1ccc(OCC2c3cc(OC)c(OC)cc3CCN2C(=O)c2ccc(F)cc2)cc1", "note": "(stereo not given)", "survival": "76%"},
      {"molecule": "O=C(NCc1noc2ccccc12)N1CCN(c2ccccc2)CC1", "survival": "44%"},
      {"molecule": "CCOc1ccc(-c2nc(-c3ccccc3)c(-c3ccccc3)[nH]2)cc1OCC", "survival": "142%"},
      {"molecule": "CCOc1ccc(NC(=O)c2oc3ccccc3c2NC(=O)COc2cccc(OC)c2)cc1", "survival": "78%"},
      {"molecule": "CCOC(=O)c1ccc2nc(C)cc(Nc3cccc(C(=O)O)c3)c2c1", "survival": "173%"},
      {"molecule": "COC(=O)c1c(SCC(=O)Nc2cc(C)cc(C)c2)[nH]c2ccccc2c1=O", "survival": "39% (active)"},
      {"molecule": "CCNc1ccc(-c2nc(-c3ccccn3)no2)cc1[N+](=O)[O-]", "survival": "60%"},
      {"molecule": "Cc1ccc(-c2nc(S(=O)(=O)c3ccccc3)c(SCC(=O)NC3CCCCC3)o2)cc1", "survival": "43% (active)"},
      {"molecule": "Cc1c(NC(=O)Nc2ccccc2C(F)(F)F)c(=O)n(-c2ccccc2)n1C", "survival": "92%"},
      {"molecule": "Cc1ccc(CN(Cc2ccco2)C(=O)c2ccc(Cl)cc2Cl)cc1", "survival": "53%"},
      {"molecule": "CC(Sc1cn(CCNC(=O)c2ccccc2F)c2ccccc12)c1ccccc1", "note": "(stereo not given)", "survival": "42% (active)"},
      {"molecule": "O=S(=O)(Nc1ccc(F)cc1F)c1ccc(-n2cccn2)cc1", "survival": "70%"},
      {"molecule": "Cc1c(C(=O)N(C)C)sc2c1c(=O)n(-c1ccc(Cl)c(Cl)c1)c(=O)n2CC(=O)Nc1ccc(Br)cc1F", "survival": "144%"},
      {"molecule": "COc1ccc2c(c1)c1c(c(=O)n(Cc3ccccc3)c(=O)n1CC(=O)Nc1c(C)cccc1C)n2C", "survival": "72%"},
      {"molecule": "Cc1[nH]c2ccccc2c1C1(O)C(=O)Nc2ccc(Cl)cc21", "note": "(stereo not given)", "survival": "66%"},
      {"molecule": "O=C(O)CCSc1nc2ccccc2o1", "survival": "87%"},
      {"molecule": "O=C(Nc1cc(-c2nc3cc(Cl)ccc3o2)ccc1Cl)c1ccco1", "survival": "41% (active)"},
      {"molecule": "Cc1ccc(OC(=O)CSc2nnc(-c3ccco3)n2-c2ccccc2)cc1", "survival": "52%"},
      {"molecule": "Cc1nnc(NC(=O)CSc2nc3c([nH]c4ccccc43)c(=O)n2-c2ccc(Cl)cc2)s1", "survival": "73%"},
      {"molecule": "CC(C)(C)OC(=O)N1CCC(c2c(C(=O)NCc3ccco3)cnn2-c2ccccc2Cl)CC1", "survival": "76%"},
      {"molecule": "COc1cc(NS(=O)(=O)c2ccc(NC(=O)c3ccc(Cl)cc3Cl)cc2)nc(OC)n1", "survival": "98%"},
      {"molecule": "COc1cc2[nH]c(=O)n(Cc3ccc(C(=O)N4CCN(c5cc(Cl)ccc5C)CC4)cc3)c(=O)c2cc1OC", "survival": "58%"},
      {"molecule": "CCc1ccc(OCC(=O)Nc2ccc3c(c2)c2ccccc2n3CC)cc1", "survival": "51%"},
      {"molecule": "CCOc1ccc(N(CC)C(=O)CCc2nc(-c3ccccc3F)no2)cc1", "survival": "46%"},
      {"molecule": "CSCCC(NS(=O)(=O)c1ccc2c(c1)oc(=O)n2C)C(=O)Nc1ccc(Cl)cc1", "note": "(stereo not given)", "survival": "94%"},
      {"molecule": "CC(=O)c1cccc(NC(=O)c2cnn(-c3cccc(C)c3)c2-n2cccc2)c1", "survival": "99%"},
      {"molecule": "CCOC(=O)c1c(-c2ccccc2)oc2ccc(N(C(C)=O)S(=O)(=O)c3ccc(C)cc3)cc12", "survival": "62%"},
      {"molecule": "O=C(NCC(c1cccnc1)N1CCc2ccccc21)c1ccc(F)c(F)c1", "note": "(stereo not given)", "survival": "52%"},
      {"molecule": "O=C(Cn1ccn(-c2cccc(Cl)c2)c(=O)c1=O)c1ccc(F)cc1", "survival": "59%"},
      {"molecule": "CCc1ccc(NC(=O)c2ccc(CNS(=O)(=O)c3ccc4c(c3)C(C)(C)C(=O)N4C)cc2)cc1", "survival": "64%"},
      {"molecule": "O=C1CC(c2ccccc2)Cc2[nH]c(=O)c(C(=O)Nc3ccc(OC(F)(F)F)cc3)cc21", "note": "(stereo not given)", "survival": "163%"},
      {"molecule": "CCOC(=O)c1cc(S(=O)(=O)N2CCN(c3ccc(OC)cc3)CC2)[nH]n1", "survival": "128%"},
      {"molecule": "CCOC(=O)CC(NC(=O)CCc1c(C)nc2cc(-c3ccccc3)nn2c1C)c1ccc(C)cc1", "note": "(stereo not given)", "survival": "109%"},
      {"molecule": "COC(=O)c1ccc2c(=O)n(CCCCCC(=O)NCCc3ccc(Cl)cc3)c(=O)[nH]c2c1", "survival": "52% (active)"},
      {"molecule": "Cc1ccc(-n2c(CCC(=O)O)ccc2-c2cccs2)cc1C", "survival": "46%"},
      {"molecule": "Cc1ccc(OCCCSc2nc(-c3ccc(C(C)(C)C)cc3)nc3cc(=O)[nH]n23)cc1C", "survival": "58%"},
      {"molecule": "CCOC(=O)c1nc(Nc2ccc(C(C)=O)cc2)c2ccccc2n1", "survival": "49%"},
      {"molecule": "CCOC(=O)CSc1nc2sc3c(c2c(=O)n1Cc1ccccc1)CC(C)CC3", "note": "(stereo not given)", "survival": "64%"},
      {"molecule": "O=C(CCSCc1ccccc1Cl)N1CCN(c2ccc(F)cc2)CC1", "survival": "66%"},
      {"molecule": "CCN1CCN(c2cc(C)c3cc(NC(=O)c4cccc(Cl)c4)ccc3n2)CC1", "survival": "23% (active)"},
      {"molecule": "COc1ccc(S(=O)(=O)c2c(O)c3ccc(C(=O)NCc4ccc(F)cc4)cc3[nH]c2=O)cc1", "survival": "108%"},
      {"molecule": "CCC(Oc1ccc(F)cc1)C(=O)Nc1nc(-c2ccc(F)cc2)ns1", "note": "(stereo not given)", "survival": "-2% (active)"},
      {"molecule": "O=C(Nc1nccs1)c1cccc(C(=O)Nc2nccs2)c1", "survival": "98%"},
      {"molecule": "COc1ccc(-n2ccn(Cc3ccccc3Cl)c(=O)c2=O)cc1OC", "survival": "61%"},
      {"molecule": "CCC1CN(C(=O)NCc2cccc(OC)c2)c2ccccc2O1", "note": "(stereo not given)", "survival": "62%"},
      {"molecule": "CC(C)Cn1c(N2CCN(C(=O)c3sc4ccccc4c3Cl)CC2)nc2ccccc21", "survival": "89%"}
    ]}
  ]
}
